# ChEMBL document CHEMBL3988442, “University of Dundee, Small-Polar-MMV Screening Library” (2021)
# Out of some 69,000 compounds screened, about 1,000 (1.4%) showed an effect of 50% or more. The list comes from a sample in which strong results are over-represented; it also holds similar structures and randomly drawn compounds.
# Tested on: Leishmania donovani
# Assay: Leishmania intramacrophage assay
# Type: functional, organism-based
# Set-up: scale not given: in the data most compounds retested in dose-response had high values
smiles,measurement,setting,value
CCCC(=O)Nc1ccc(CC(=O)N(C)CCc2cn[nH]c2)cc1,Percent Effect,"30.3 µM, […]",12.21%
Cn1cncc1CN1CCCC1c1cncc(Oc2ccc(F)cc2)n1 (stereo not given),Percent Effect,"30.3 µM, […]",23.83%
O=C1CC2(CCN(Cc3ccc4cccc(O)c4n3)CC2)CN1,Percent Effect,"30.3 µM, […]",0.5464%
CNS(=O)(=O)c1ccc(CNC(=O)N(C)CC(C)C)cc1,Percent Effect,"30.3 µM, […]",72.03%
O=C(Cc1ccccc1)NC[C@H]1Cn2ccnc2CO1,Percent Effect,"30.3 µM, […]",5.132%
Cn1cc(CN2CCC[C@]3(C[C@H](Oc4ncccc4F)CO3)C2)cn1.O=C(O)C(F)(F)F.O=C(O)C(F)(F)F,Percent Effect,"30.3 µM, […]",42.35%
CC(=O)N1CCCN(C2CCCCc3ccccc32)CC1 (stereo not given),Percent Effect,"30.3 µM, […]",18.35%
O=C(Nc1cccc(OCC(F)F)n1)c1ccncc1F,Percent Effect,"30.3 µM, […]",29.54%
CCOC(=O)C1(Cc2ccccc2-c2ccccc2OC)CCNCC1.Cl,Percent Effect,"30.3 µM, […]",51.68%
CCCc1cc(CNC2CCN(c3nc4ccccc4s3)CC2)on1,Percent Effect,"30.3 µM, […]",35.92%
CN(C)c1cc(CNC(=O)c2ccc(F)cc2F)ccn1,Percent Effect,"30 µM, 30.03 µM",42.64%
CCc1nc(CN(C)CC(=O)NC(C)C)cs1,Percent Effect,"30.3 µM, […]",35.21%
CCCc1cc(C(=O)NC(C)c2ccccc2)n(C)n1 (stereo not given),Percent Effect,"30.3 µM, […]",52.97%
CCCc1cc(C(=O)N[C@H](C)[C@@H](O)c2ccc(O)cc2)n(C)n1,Percent Effect,"30.3 µM, […]",13.63%
CCCc1cc(C(=O)N[C@@H](CO)[C@@H](O)c2ccccc2)n(C)n1,Percent Effect,"30.3 µM, […]",0.7938%
CN(Cc1ccco1)C(=O)NCc1ccnc(SC(C)(C)C)c1,Percent Effect,"30.3 µM, […]",10.46%
CCn1cc(CNCc2ccc(C(=O)OC)cc2)c(C)n1,Percent Effect,"30.3 µM, […]",-10.67%
CN(C)CC1(O)CCCN(C(=O)Cc2ccc(Cl)c(Cl)c2)C1 (stereo not given),Percent Effect,"30.3 µM, […]",-2.799%
CC(C)Nc1nc(N2CCCC2)nc2c1CN(c1ncc(F)cn1)CC2,Percent Effect,"30.3 µM, […]",60.7%
CC(C)Nc1nc(N2CCCC2)nc2c1CN(C(C)C)CC2,Percent Effect,"30 µM, 30.03 µM",-2.181%
CCC(C)N1CCc2nc(N3CCCC3)nc(NC(C)C)c2C1 (stereo not given),Percent Effect,"30.3 µM, […]",35.6%
Cc1nc(CN2CCc3nc(NC(C)C)nc(C)c3C2)cs1,Percent Effect,"30.3 µM, […]",4.033%
Cc1nc(CN2CCc3nc(N4CCCC4)nc(NC(C)C)c3C2)cs1,Percent Effect,"30.3 µM, […]",51.28%
CC(C)Nc1nc(N2CCCC2)nc2c1CN(C)CC2,Percent Effect,"30.3 µM, […]",20.69%
O=C(OCc1cccs1)c1cccc(C(=O)N2CCCC2)n1,Percent Effect,"30.3 µM, […]",3.746%
Cn1cc(-c2ncc3c(c2C(=O)O)CCN(Cc2ccco2)C3)cn1.O=C(O)C(F)(F)F,Percent Effect,"30.3 µM, […]",10.3%
Cc1ccc(C(=O)NCc2ccnc(N(C)C)c2)c(C)c1,Percent Effect,"30.3 µM, […]",24.48%
O=C(c1ccccn1)N1CCCC(c2ncncc2-c2ccncc2)C1 (stereo not given),Percent Effect,"30.3 µM, […]",-13.38%
O=C(O)C(F)(F)F.O=C1NCC[C@]12CN(CC1CCOCC1)C[C@H]2c1ccccc1,Percent Effect,"30.3 µM, […]",7.927%
COc1cccc(CNC(=O)c2cccnc2N)c1,Percent Effect,"30.3 µM, […]",50.32%
Nc1ncccc1C(=O)NCc1cccc(Br)c1,Percent Effect,"30.3 µM, […]",45.5%
Cc1cccc(CNC(=O)c2cccnc2N)c1,Percent Effect,"30.3 µM, […]",26.02%
COc1ccc(C(=O)NS(=O)(=O)c2cc(Cl)sc2Cl)cc1OC(F)F,Percent Effect,"30.3 µM, […]",16.5%
CCn1cc(NC(=O)NCC(c2ccsc2)N(C)C)cn1 (stereo not given),Percent Effect,30 µM,19.68%
COc1ccc(CC(=O)N2CCCC(n3cccn3)C2)cc1F (stereo not given),Percent Effect,30 µM,5.405%
CNC(=O)c1sccc1S(=O)(=O)Nc1ccc(C)cc1,Percent Effect,"30.3 µM, […]",8.63%
CN1CCOC(CN(C(=O)Cc2ccccc2F)c2nccs2)C1 (stereo not given),Percent Effect,"30 µM, 30.03 µM",-6.347%
c1ccc(Cc2nc(CN3CCCC3Cn3cncn3)cs2)cc1 (stereo not given),Percent Effect,30 µM,-0.1933%
Cc1ccc2nc(C3CCCN3Cc3cccc(CCN)c3)[nH]c2c1 (stereo not given),Percent Effect,"30.3 µM, […]",54.52%
Cc1ccc2nc(C3CCCN3Cc3scnc3C)[nH]c2c1 (stereo not given),Percent Effect,"30.3 µM, […]",25.37%
Cc1ccc2nc(C3CCCN3Cc3csc(C)n3)[nH]c2c1 (stereo not given),Percent Effect,"30.3 µM, […]",32.46%
O=C1NCCN(Cc2ccoc2)C1CC(=O)N1CCc2sccc2C1 (stereo not given),Percent Effect,"30.3 µM, […]",23.18%
CN(CC(=O)NC1(C)CCS(=O)(=O)C1)Cc1ccc(Br)cc1 (stereo not given),Percent Effect,30 µM,-0.9039%
CN(C)C(=O)CN1CCC2(COCc3cnc(-c4cccnc4)nc32)C1.O=C(O)C(F)(F)F.O=C(O)C(F)(F)F (stereo not given),Percent Effect,"30.3 µM, […]",71.1%
O=C(O)C(F)(F)F.c1cnc(N2CCC3(COCc4cnc(-c5cccnc5)nc43)C2)nc1 (stereo not given),Percent Effect,"30 µM, 30.03 µM",17.52%
CN(C)C(=O)CN1CCC2(COCc3cnc(-c4ccccc4)nc32)C1 (stereo not given),Percent Effect,"30.3 µM, […]",31.1%
CN(C)C1CCN(C(=O)c2cccc(S(=O)(=O)NCC3(C)COC3)c2)C1 (stereo not given),Percent Effect,"30.3 µM, […]",28.53%
CCn1cc(CN2CCCC(COc3ccccc3F)C2)cn1 (stereo not given),Percent Effect,"30.3 µM, […]",32.99%
CC(C)n1c(C2CCCN(Cc3ccnn3C)C2)nc2ccccc21 (stereo not given),Percent Effect,"30 µM, 30.03 µM",7.956%
Cn1nccc1CN1CCCC(COc2ccccc2F)C1 (stereo not given),Percent Effect,"30.3 µM, […]",53.5%
COc1ccc(CN2Cc3[nH]nc(C(=O)N(C)C)c3C2)cc1,Percent Effect,"30.3 µM, […]",5.856%
COc1ccc(CCN(C)CCS(=O)(=O)c2ccc(Cl)cc2)cc1OC,Percent Effect,"30.3 µM, […]",7.861%
COc1ccc(CCCN(C)C(=O)c2cc(Cl)c[nH]2)cc1OC,Percent Effect,"30.3 µM, […]",32.32%
CCN(CCS(=O)(=O)c1ccc(Cl)cc1)Cc1ccc(OC)c(OC)c1,Percent Effect,"30.3 µM, […]",54.72%
COc1ccc(CN(C)CCS(=O)(=O)c2ccc(Cl)cc2)cc1OC,Percent Effect,"30.3 µM, […]",56.02%
COCCN(C)Cc1ccc(OC)c(OC(F)F)c1,Percent Effect,"30 µM, 30.03 µM",7.354%
CCN(Cc1nccs1)Cc1cc(Cl)ccc1OC,Percent Effect,"30.3 µM, […]",-1.846%
Cc1cc(C)n(Cc2ccc(-c3noc(C(=O)NC[C@@H](C)O)n3)cc2)n1,Percent Effect,"30.3 µM, […]",18.71%
O=C(O)C(F)(F)F.O=C(O)C(F)(F)F.c1cnc(N2CCC3(CCN(Cc4ccncc4)CC3)CC2)nc1,Percent Effect,"30 µM, 30.03 µM",38.21%
Cc1nccn1CC1CCCN(S(=O)(=O)c2cnn(C)c2)C1 (stereo not given),Percent Effect,"30.3 µM, […]",12.01%
O=C(N1CCOCC1)N1CCOC[C@H](Oc2ccc(C(F)(F)F)cc2)C1,Percent Effect,"30.3 µM, […]",-1.363%
COc1cc(CN2CC[C@@H](N3CCCCCC3)[C@H](O)C2)cc(Cl)c1OC,Percent Effect,"30.3 µM, […]",50.85%
COc1cc(Cl)c(CN2CCC(C(N)=O)C2)cc1Cl (stereo not given),Percent Effect,"30.3 µM, […]",31.88%
COc1cc(Cl)cc(CN2CCCC(N3CCCC3)C2)c1OC (stereo not given),Percent Effect,"30.3 µM, […]",12.54%
COCCC(=O)N1CCC2(CCN(Cc3ccc(OC)c(F)c3)C2)C1 (stereo not given),Percent Effect,"30.3 µM, […]",-20.78%
CC(=O)NCc1ccc(C(=O)N2CCCc3c(F)ccc(C)c32)cc1,Percent Effect,"30.3 µM, […]",35.68%
COc1cccc2c1OCC(Cc1cc(C(N)=O)ccn1)C2 (stereo not given),Percent Effect,"30.3 µM, […]",69.64%
COc1cccc2c1OCC(Cc1cc(C(=O)N3CCCC3)ccn1)C2 (stereo not given),Percent Effect,"30.3 µM, […]",20.15%
CNC(=O)c1ccnc(CC2COc3c(cccc3OC)C2)c1 (stereo not given),Percent Effect,"30.3 µM, […]",-40.6%
CCOc1ncccc1CNC(=O)Nc1ccccc1,Percent Effect,30 µM,-12.58%
COc1nn(C)cc1-c1nnc(SCc2cccnc2)n1C,Percent Effect,"30.3 µM, […]",-1.752%
CC(C)=CCC1(C(=O)O)CCCN(CCC(=O)NC2CC2)C1 (stereo not given),Percent Effect,"30.3 µM, […]",0.5122%
CCN(CC)C(=O)c1nc2c(s1)CCN(Cc1cccc(OC)c1)CC2.O=C(O)C(F)(F)F,Percent Effect,"30.3 µM, […]",-7.279%
COc1ccccc1OCCN(C)c1cc(C)nc(N)n1,Percent Effect,"30.3 µM, […]",6.974%
COc1ccc(OCCN(C)c2cc(C)nc(N)n2)cc1,Percent Effect,"30.3 µM, […]",6.601%
Cc1cc(N(C)CCOc2ccccc2F)nc(N)n1,Percent Effect,"30.3 µM, […]",60.08%
Cc1nc(C2CCCN2CC(=O)Nc2cc(C(C)(C)C)nn2C)no1 (stereo not given),Percent Effect,30 µM,12.3%
CC(C)n1cnnc1CN(C)CC1CCCNC1 (stereo not given),Percent Effect,"30.3 µM, […]",32.72%
Cl.N#Cc1ccc(NC(=O)C2CSCN2)cc1 (stereo not given),Percent Effect,"30.3 µM, […]",0.03454%
CS(=O)(=O)NCCC1CN(Cc2ccccc2F)CCO1 (stereo not given),Percent Effect,"30.3 µM, […]",18.65%
OC1(Cn2ccnc2)CCN(C[C@]2(O)CCCN3CCCC[C@@H]32)CC1,Percent Effect,"30.3 µM, […]",-28.91%
CC(=O)NCCNC(=O)Nc1cccc(Cl)c1SC(F)F,Percent Effect,"30.3 µM, […]",17.25%
CC(C(=O)Nc1cccc(Cl)c1SC(F)F)S(C)(=O)=O (stereo not given),Percent Effect,"30.3 µM, […]",58.19%
O=C(NCCO)Nc1cccc(Cl)c1SC(F)F,Percent Effect,"30 µM, 30.03 µM",-27.47%
O=C(CCS(=O)(=O)c1ccccc1)NC1CCOC2(CCOCC2)C1 (stereo not given),Percent Effect,"30.3 µM, […]",-6.021%
Cc1csc(NC(=O)c2cnc(C3CCCN3)cn2)n1.Cl (stereo not given),Percent Effect,"30.3 µM, […]",7.514%
COc1cc2nc(NCc3cc(C)on3)nc(N)c2cc1OC,Percent Effect,"30.3 µM, […]",-3.382%
O=C1NCC(C(=O)N(Cc2cccc(Br)c2)C2CC2)N1 (stereo not given),Percent Effect,"30.3 µM, […]",-2.381%
COc1ccccc1N1CC(NC(=O)c2cc(C(C)C)nn2C)CC1=O (stereo not given),Percent Effect,"30.3 µM, […]",57.19%
Cc1nccn1CCN(C)c1nc(-c2ccc(Cl)cc2)nc2c1CNC2,Percent Effect,"30.3 µM, […]",51.4%
Cc1cc(C)n(CC(C)Nc2ncnc3c2CCNC3)n1 (stereo not given),Percent Effect,"30.3 µM, […]",-4.806%
CCOCC1CN(C(=O)Cc2cccs2)Cc2ccnn2C1 (stereo not given),Percent Effect,"30.3 µM, […]",34.28%
O=C(CO)N1CCC(c2ccnc(Nc3cc(C(F)(F)F)ccn3)n2)C1 (stereo not given),Percent Effect,"30.3 µM, […]",30.85%
Cc1ncnc(NCC(C)N(C)c2ccccc2)c1C (stereo not given),Percent Effect,"30.3 µM, […]",57.28%
CN(C)CCn1ccnc1C1CCCN(c2ncc(Cl)cc2F)C1 (stereo not given),Percent Effect,"30.3 µM, […]",16%
Cc1cnc(C)c(N2CCCC(C/C=C/c3ccccc3)(C(=O)O)C2)n1 (stereo not given),Percent Effect,"30.3 µM, […]",12.4%
CS(=O)(=O)N1CCC2(CC1)CC(NCc1ccco1)c1ccccc12.O=C(O)C(F)(F)F (stereo not given),Percent Effect,"30.3 µM, […]",16.74%
CCNC(=O)[C@@H]1C[C@H](N)CN1Cc1ccc(Sc2ccc(C)cc2)o1,Percent Effect,"30.3 µM, […]",-2.33%
CCOCCN1CCN(CC(=O)NC2(C#N)CCCC2)CC1CC (stereo not given),Percent Effect,"30.3 µM, […]",4.261%
CC(NC(=O)c1ccnn1C)c1ccc(OCC2CC2)c(F)c1 (stereo not given),Percent Effect,"30.3 µM, […]",27.82%
CNC(=O)c1ccnc(N2CCCC(COc3cccc(C)c3)C2)c1 (stereo not given),Percent Effect,"30.3 µM, […]",30.74%
CCN(CCO)C(=O)c1cc(Cn2c(C)nc3ccccc32)[nH]n1,Percent Effect,"30.3 µM, […]",22.11%
CC(C)N1CCC(NC(=O)c2cn(-c3ccc(F)cc3)nn2)C1 (stereo not given),Percent Effect,"30.3 µM, […]",-11.91%
Cc1cc(C)n(-c2cncc(N3CCC(C(=O)N(C)C)CC3)n2)n1,Percent Effect,"30.3 µM, […]",-6.574%
CCc1nc2c(NCC3COc4cc(OC)ccc4C3)ncnc2o1 (stereo not given),Percent Effect,"30.3 µM, […]",60.09%
